Measured values published in PubChem BioAssay AID1159580 (chemical genetic matrix, 2015).
“And” between values parts separate entries of the source, which are not always exact repeats. Equal entries are not always repeated. Screen size: about 5,500 compounds; about 2,000 (36%) were called active. About 18% were inconclusive and are not listed. Cut-off read from the data, not from the text of the source: active = normalized growth mostly below about 0.91 (no sharp cut-off); inconclusive = no clear call, values can overlap the other calls; inactive = mostly above about 0.92. The list shows a part of the results.

Assay: chemical genetic growth profiling, strain panel (AID 1159580);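 note: tested at 20 µM; growth read once vehicle control cultures reached saturation at 30 °C; 1 = growth at the plate median or of vehicle wells; lower values mean less growth of the strain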
Conditions: S. cerevisiae deletion strains, growth OD

Measured: normalized growth

CC1=C(O)C(=O)C=C2C1=CC=C1[C@@]2(C)CC[C@@]2(C)[C@@H]3C[C@](C)(C(=O)O)CC[C@]3(C)CC[C@]12C
inactive: locus YBR021W, strain FUR4, hits give low values 0.859 | locus YDL185W, strain tfp1, hits give low values 0.943 | locus YKL009W, strain mrt4, hits give low values 0.908 | locus YKL085W, strain MDH1 (second series), hits give low values 0.941 | locus YKL085W, strain MDH1, hits give low values 0.941 | locus YNL298W, strain CLA4, hits give low values 0.918 | locus YNL322C, strain KRE1 (second series), hits give low values 0.937 | locus YOL012C, strain htz1 0.278
active: locus YAL021C, strain ccr4, hits give low values 0.56 | locus YAL026C, strain drs2, hits give low values 0.51 | locus YAL030W, strain snc1, hits give low values 0.573 | locus YBL061C, strain skt5, hits give low values 0.479 | locus YBR009C, strain hhf1, hits give low values 0.375 | locus YBR023C, strain chs3, hits give low values 0.42 | locus YBR171W, strain sec66, hits give low values 0.812 | locus YBR229C, strain ROT2, hits give low values 0.623 | locus YBR231C, strain swc5, hits give low values 0.307 | locus YBR279W, strain paf1, hits give low values 0.527 | locus YCL011C, strain gbp2, hits give low values 0.433 | locus YCL016C, strain dcc1, hits give low values 0.592 | locus YCL029C, strain bik1, hits give low values 0.493 | locus YCL061C, strain MRC1, hits give low values 0.611 | locus YCL069W, strain vba3, hits give low values 0.611 | locus YCR088W, strain abp1, hits give low values 0.64 | locus YDL005C, strain med2, hits give low values 0.509 | locus YDL035C, strain GPR1, hits give low values 0.391 | locus YDL040C, strain nat1, hits give low values 0.848 | locus YDL074C, strain BRE1, hits give low values 0.195 | locus YDL101C, strain DUN1, hits give low values 0.264 | locus YDL134C, strain PPH21, hits give low values 0.44 | locus YDL192W, strain arf1, hits give low values 0.568 | locus YDR001C, strain nth1, hits give low values 0.806 | locus YDR069C, strain doa4, hits give low values 0.327 | locus YDR101C, strain arx1, hits give low values 0.665 | locus YDR137W, strain rgp1, hits give low values 0.238 | locus YDR159W, strain sac3, hits give low values 0.403 | locus YDR162C, strain NBP2, hits give low values 0.098 | locus YDR195W, strain ref2 0.348 | locus YDR297W, strain sur2, hits give low values 0.429 | locus YDR318W, strain mcm21, hits give low values 0.523 | locus YDR334W, strain swr1, hits give low values 0.353 | locus YDR335W, strain msn5, hits give low values 0.522 | locus YDR388W, hits give low values 0.683 | locus YDR392W, strain spt3, hits give low values 0.101 | locus YDR502C, strain sam2, hits give low values 0.521 | locus YEL003W, strain gim4, hits give low values 0.489 | locus YEL037C, strain rad23, hits give low values 0.769 | locus YEL061C, strain CIN8 (second series), hits give low values 0.403 | locus YEL061C, strain CIN8, hits give low values 0.391 | locus YER015W, strain faa2, hits give low values 0.429 | locus YER016W, strain bim1, hits give low values 0.565 | locus YER110C, hits give low values 0.766 | locus YER111C, strain swi4, hits give low values 0.329 | locus YER155C, strain BEM2 (second series), hits give low values 0.342 | locus YER155C, strain BEM2, hits give low values 0.254 | locus YER167W, strain BCK2, hits give low values 0.334 | locus YFR010W, strain ubp6, hits give low values 0.657 | locus YGL078C, strain dbp3, hits give low values 0.905 | locus YGL086W, strain mad1, hits give low values 0.619 | locus YGL167C, strain pmr1, hits give low values 0.706 | locus YGL173C, strain kem1, hits give low values 0.27 | locus YGL227W, strain vid30, hits give low values 0.571 | locus YGL240W, strain doc1, hits give low values 0.646 | locus YGL248W, strain PDE1, hits give low values 0.369 | locus YGL253W, strain hxk2, hits give low values 0.485 | locus YGR135W, strain pre9, hits give low values 0.557 | locus YGR252W, strain gcn5, hits give low values 0.5 | locus YHR013C, strain ard1, hits give low values 0.273 | locus YHR027C, strain rpn1, hits give low values 0.423 | locus YHR030C, strain SLT2, hits give low values 0.248 and 0.76 | locus YHR079C, strain IRE1 (second series), hits give low values 0.659 | locus YHR079C, strain IRE1, hits give low values 0.732 | locus YHR094C, strain hxt1, hits give low values 0.721 | locus YHR129C, strain ARP1, hits give low values 0.349 | locus YHR142W, strain chs7, hits give low values 0.309 | locus YHR200W, strain rpn10, hits give low values 0.749 | locus YIL066C, strain RNR3, hits give low values 0.308 | locus YIL073C, strain SPO22, hits give low values 0.623 | locus YIL125W, strain kgd1, hits give low values 0.812 | locus YIR030C, strain dcg1, hits give low values 0.552 | locus YJL092W, strain hpr5, hits give low values 0.7 | locus YJL095W, strain BCK1 (second series), hits give low values 0.372 | locus YJL095W, strain BCK1, hits give low values 0.211 and 0.783 | locus YJL115W, strain asf1, hits give low values 0.856 | locus YJL129C, strain trk1, hits give low values 0.35 | locus YJL134W, strain LCB3, hits give low values 0.692 | locus YJL154C, strain vps35, hits give low values 0.776 | locus YJL164C, strain tpk1, hits give low values 0.316 | locus YJL166W, strain qcr8, hits give low values 0.312 | locus YJL168C, strain set2, hits give low values 0.866 | locus YJL187C, strain SWE1 (second series), hits give low values 0.142 | locus YJR043C, strain POL32, hits give low values 0.385 | locus YJR066W, strain TOR1, hits give low values 0.792 | locus YKL068W, hits give low values 0.895 | locus YKL160W, strain elf1, hits give low values 0.541 | locus YKL190W, strain CNB1, hits give low values 0.315 | locus YKR001C, strain vps1, hits give low values 0.13 | locus YKR026C, strain gcn3, hits give low values 0.852 | locus YKR091W, strain srl3, hits give low values 0.843 | locus YLL001W, strain dnm1, hits give low values 0.617 | locus YLL026W, hits give low values 0.74 | locus YLL041C, strain sdh2, hits give low values 0.764 | locus YLR027C, strain aat2, hits give low values 0.502 | locus YLR039C, strain RIC1, hits give low values 0.157 | locus YLR058C, strain SHM2, hits give low values 0.224 | locus YLR102C, strain apc9, hits give low values 0.83 | locus YLR113W, strain HOG1, hits give low values 0.472 | locus YLR221C, strain rsa3, hits give low values 0.419 | locus YLR258W, strain gsy2, hits give low values 0.541 | locus YLR262C, strain YPT6 (second series), hits give low values 0.149 | locus YLR262C, strain YPT6, hits give low values 0.182 | locus YLR268W, strain sec22, hits give low values 0.355 | locus YLR320W, strain mms22, hits give low values 0.256 | locus YLR330W, strain CHS5, hits give low values 0.253 | locus YLR342W, strain FKS1 (second series), hits give low values 0.336 | locus YLR342W, strain FKS1, hits give low values 0.387 | locus YLR357W, strain rsc2, hits give low values 0.731 | locus YLR370C, strain arc18, hits give low values 0.704 | locus YLR371W, strain rom2, hits give low values 0.418 | locus YLR384C, strain iki3, hits give low values 0.759 | locus YLR418C, strain cdc73, hits give low values 0.176 | locus YML016C, strain PPZ1, hits give low values 0.547 | locus YML032C, strain rad52, hits give low values 0.533 | locus YML120C, strain ndi1, hits give low values 0.608 | locus YML124C, strain tub3, hits give low values 0.738 | locus YMR058W, strain fet3, hits give low values 0.0928 | locus YMR078C, strain ctf18, hits give low values 0.472 | locus YMR125W, strain sto1, hits give low values 0.827 | locus YMR129W, hits give low values 0.795 | locus YMR205C, strain PFK2, hits give low values 0.337 | locus YMR223W, strain ubp8, hits give low values 0.581 | locus YMR231W, strain pep5, hits give low values 0.365 | locus YMR263W, strain SAP30, hits give low values 0.561 | locus YMR307W, strain GAS1, hits give low values 0.252 | locus YNL067W, strain RPL9B, hits give low values 0.518 | locus YNL071W, strain lat1, hits give low values 0.11 | locus YNL183C, strain NPR1, hits give low values 0.728 | locus YNL209W, strain ssb2, hits give low values 0.303 | locus YNL233W, strain BNI4, hits give low values 0.287 | locus YNL248C, strain rpa49, hits give low values 0.708 | locus YNL250W, strain rad50, hits give low values 0.887 | locus YNL271C, strain bni1, hits give low values 0.882 | locus YNL307C, strain MCK1, hits give low values 0.093 | locus YNR049C, strain mso1, hits give low values 0.781 | locus YNR052C, strain pop2, hits give low values 0.664 | locus YOL147C, strain pex11, hits give low values 0.137 | locus YOR001W, strain rrp6, hits give low values 0.678 | locus YOR061W, strain CKA2, hits give low values 0.509 | locus YOR069W, strain VPS5, hits give low values 0.638 | locus YOR070C, strain gyp1, hits give low values 0.449 | locus YOR080W, strain dia2, hits give low values 0.674 | locus YOR083W, strain WHI5, hits give low values 0.624 | locus YOR106W, strain vam3, hits give low values 0.244 | locus YOR136W, strain idh2, hits give low values 0.765 | locus YOR144C, strain elg1, hits give low values 0.304 | locus YOR184W, strain ser1, hits give low values 0.173 | locus YOR231W, strain MKK1, hits give low values 0.75 | locus YOR265W, strain rbl2, hits give low values 0.552 | locus YOR270C, strain vph1, hits give low values 0.236 | locus YOR290C, strain snf2, hits give low values 0.249 | locus YOR316C, strain cot1, hits give low values 0.698 | locus YPL051W, strain arl3, hits give low values 0.209 | locus YPL078C, strain atp4, hits give low values 0.528 | locus YPL106C, strain sse1, hits give low values 0.435 | locus YPL240C, strain hsp82, hits give low values 0.444 | locus YPL241C, strain CIN2, hits give low values 0.565 | locus YPL256C, strain CLN2, hits give low values 0.663 | locus YPR119W, strain clb2, hits give low values 0.61 | locus YPR141C, strain kar3, hits give low values 0.886 | locus YPR163C, strain tif3, hits give low values 0.257 | locus YPR167C, strain met16, hits give low values 0.538 | strain wtn01, hits give low values 0.436
